Experimental data from PubChem BioAssay AID652062 (Broad Institute, 2013).
Hit rate of the full screen: of about 1,400 compounds, about 1,100 (79%) were called active.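 Rule for the calls: active = fitted half-maximal concentration of a falling signal no higher than twice the top valid dose in every test run; inconclusive = runs disagree, or flat partial inhibition, or poor fit; inactive = every run inactive: flat, wrong direction, or potency beyond limit.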 So high a share suggests a set chosen from earlier hits. Not all results are given here. Results with a measured potency or affinity are listed apart.

test: inhibitors of clade B AD8 Env fusion, dose response, cell-based, cherry-pick (AID 652062); conditions: HeLa-AD8 Env / CEM-CCR5 cell fusion, luciferase; at 35 µM (top of the series) unless noted

Point of comparison: `COCC(=O)Nc1ccc2c(c1)C(=O)N(C)[C@H]1CC[C@H](CC(=O)NC3CCCC3)O[C@H]1CO2`, activity change, negative = inhibition 17%. Against it:
- Cc1ccc(C(=O)NCc2ccccn2)cc1S(=O)(=O)N1CCCCC1 — higher, 24.4%
- Cc1ccc(S(=O)(=O)N(C)C[C@H]2Oc3ccc(NC(=O)Nc4cccc5ccccc45)cc3C(=O)N([C@H](C)CO)C[C@@H]2C)cc1 — higher, 64%
- CO[C@@H]1CN(C)C(=O)c2ccc(NS(C)(=O)=O)cc2OC[C@@H](C)N(C(=O)C2CCCCC2)C[C@H]1C — higher, 26.2%
- CO[C@H]1CN(C)C(=O)c2ccc(NC(=O)C3CC3)cc2OC[C@@H](C)N(C(C)=O)C[C@@H]1C — higher, 20%
- CCC(=O)Nc1ccc2c(c1)C(=O)N(C)C[C@@H](OC)[C@H](C)CN(C(=O)CC)[C@@H](C)CO2 — higher, 44.7%
- CCS(=O)(=O)Nc1ccc2c(c1)C(=O)N(C)C[C@H](OC)[C@@H](C)CN(C(=O)C1CCC1)[C@H](C)CO2 — higher, 25.1%
- CCCC(=O)Nc1ccc2c(c1)OC[C@H](C)N(Cc1ccncc1)C[C@H](C)[C@H](OC)CN(C)C2=O — lower, -9.34%
- CCCC(=O)Nc1ccc2c(c1)OC[C@@H](C)N(C(=O)CN(C)C)C[C@H](C)[C@@H](OC)CN(C)C2=O — lower, -23.4%
- CO[C@H]1CN(C)C(=O)c2cc(NS(=O)(=O)c3ccc(Cl)cc3)ccc2OC[C@@H](C)N(C)C[C@@H]1C — higher, 45%
- CO[C@H]1CN(C)C(=O)c2cc(NC(C)=O)ccc2OC[C@@H](C)N(Cc2nccs2)C[C@H]1C — higher, 20%
- CO[C@@H]1CN(C)C(=O)c2ccc(NC(C)=O)cc2OC[C@@H](C)N(Cc2cncnc2)C[C@@H]1C — lower, 15.1%
- CCCC(=O)Nc1ccc2c(c1)C(=O)N(C)C[C@@H](OC)[C@@H](C)CN(Cc1nccs1)[C@@H](C)CO2 — higher, 33.3%
- COc1ccccc1C(=O)Nc1ccc2c(c1)OC[C@H](C)N(C(C)=O)C[C@H](C)[C@H](OC)CN(C)C2=O — lower, -17.7%
- COc1ccccc1S(=O)(=O)Nc1ccc2c(c1)C(=O)N(C)C[C@@H](OC)[C@@H](C)CN[C@@H](C)CO2 — lower, -2.95%
- CO[C@@H]1CN(C)C(=O)c2cc(NS(=O)(=O)c3ccc(C)cc3)ccc2OC[C@H](C)N(C(=O)NC(C)C)C[C@@H]1C — lower, -8.46%
- CCOC(=O)CN1CCCc2nc(C)c(C)cc21 — lower, -11.4%
- Cc1ccc(Cn2nnnc2CN2CCC(c3nc4ccc(Cl)cc4[nH]3)CC2)cc1 — higher, 44.3%
- CC(=O)c1ccc([C@H]2C[C@@]34CN(C(=O)OC(C)(C)C)S(=O)(=O)[C@H]3C[C@H]2O4)cc1 — lower, -3.29%
- COc1ccc(C)cc1NC(=O)CCNS(=O)(=O)c1ccc2c(c1)CC(C)N2C(C)=O (stereo not given) — lower, -17.8%
- CNC[C@@H]1Oc2ccc(NS(C)(=O)=O)cc2CC(=O)N([C@H](C)CO)C[C@H]1C — higher, 18.9%
- O=C(Nc1ccc(Cl)cn1)C1CCCN1S(=O)(=O)c1cccc2ccccc12 (stereo not given) — lower, -67.5%
- CCCN1[C@H](C(=O)N[C@@H](C)c2ccccc2)[C@@H](CO)[C@@H]2Cn3c(ccc(-c4cccc(F)c4)c3=O)[C@@H]21 — higher, 99.2%
- Cc1nc2ccccc2c2oc(C(=O)NCc3ccc4c(c3)OCO4)cc12 — lower, -50%
- CCc1ccc(-c2nc(CN3CCC(C(=O)NCCc4ccc(OC)c(OC)c4)CC3)c(C)o2)cc1 — lower, -25.1%
- COc1ccc(S(=O)(=O)N[C@H]2C=C[C@H](CC(=O)N3CCN(c4ccccc4)CC3)O[C@@H]2CO)cc1 — lower, -26.4%
- O=C(Cc1ccccc1)N[C@@H]1C=C[C@H](CC(=O)N2CCCCC2)O[C@@H]1CO — lower, -10.8%
- Cc1ccc(S(=O)(=O)N[C@@H]2CC[C@H](CCNC(=O)c3ccccc3F)O[C@H]2CO)cc1 — higher, 23.6%
- CC(C)CN(C(=O)c1ccc(S(=O)(=O)N2CCCCC2)cc1)C1CCS(=O)(=O)C1 (stereo not given) — lower, -25.2%
- COCc1[nH]nc2c1C(c1ccc(F)cc1)N(Cc1ccccc1)C2=O (stereo not given) — lower, 11.7%
- O=C(Nc1ccc(F)cc1)Nc1ccc2c(c1)[C@H]1C[C@@H](CC(=O)N3CCCCC3)O[C@H](CO)[C@H]1O2 — higher, 57.6%
- CS(=O)(=O)N(Cc1ccc(Cl)cc1)c1ccc(C(=O)NCCC2=CCCCC2)cc1 — lower, -7.87%
- CC(=O)OC1c2ccccc2C(=O)N1c1ccccc1C (stereo not given) — lower, -15.7%
- Cc1ccc(C2CC(=O)c3cnc(N4CCc5ccccc5C4)nc3C2)cc1 (stereo not given) — lower, 0.787%
- CN1C(=O)c2cc(NC(=O)NC3CCCC3)ccc2OC[C@@H]2O[C@H](CC(=O)NC3CCC3)CC[C@@H]21 — lower, -5.79%
- CCNC(=O)Nc1ccc2c(c1)C(=O)N(C)[C@@H]1CC[C@@H](CC(=O)NCC3CCCCC3)O[C@@H]1CO2 — lower, -14.5%
- Cc1nn(C)cc1NC(=O)C[C@H]1CC[C@@H]2[C@@H](COc3ccc(NC(=O)C4CCC4)cc3C(=O)N2C)O1 — lower, -24.8%
- CCNC(=O)C[C@H]1CC[C@@H]2[C@@H](COc3ccc(NC(=O)Cc4cccs4)cc3C(=O)N2C)O1 — higher, 66.7%
- COc1ccc(NC(=O)C(=O)NCC2CCCN2S(=O)(=O)c2cccs2)cc1 (stereo not given) — higher, 23.4%
- COc1ccc(OC)c(NC(=O)COc2ccc3c(c2)CCC3)c1 — higher, 43.3%
- O=C(NCCCc1nc2ccccc2[nH]1)c1ccco1 — lower, -25.6%
- C[C@H](O)[C@@H]1C(=O)N2CCc3c([nH]c4cccc(-c5ccccc5)c34)[C@@H]2C[C@@H]1N(C)C(=O)OCc1ccccc1 — lower, -17.1%
- C=C(C)CN(CC)c1nc(N)c2c(N)nc3c(c2c1C#N)CC(=O)N3C12CC3CC(CC(C3)C1)C2 — higher, 27.3%
- COC(=O)[C@@]1(Cc2ccc(F)cc2)[C@H]2c3cc(C(=O)N(C)C)n(CCO)c3C[C@H]2CN1C(=O)c1ccccc1 — higher, 39.7%

Compound `COc1ccccc1CCNCc1ccc(OC)c(OCc2ccccc2)c1` has an activity change, negative = inhibition of 45.9% [at 16 µM].
